“And” between values parts separate entries of the source, which are not always exact repeats. Identical values can stand only once. The campaign covered roughly 5,500 compounds. About 2,000 (36%) were called active. Inconclusive results (about 18%) are left out. Cut-off read from the data, not from the text of the source: active = normalized growth mostly below about 0.91 (no sharp cut-off); inconclusive = no clear call, values can overlap the other calls; inactive = mostly above about 0.92. The list shows a part of the results.
Experiment: chemical genetic growth profiling, strain panel (AID 1159580);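 note: tested at 20 µM; growth read once vehicle control cultures reached saturation at 30 °C; 1 = growth at the plate median or of vehicle wells; lower values mean less growth of the strain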
Conditions: S. cerevisiae deletion strains, growth OD

Measured: normalized growth

Cc1c(NC(=O)c2cccnc2)c(=O)n(-c2ccccc2)n1C
inactive: locus YAL013W, strain DEP1, active compounds read low 0.996 | locus YAL021C, strain ccr4, active compounds read low 1.02 | locus YAL026C, strain drs2, active compounds read low 0.999 | locus YAL030W, strain snc1, active compounds read low 1 | locus YBL061C, strain skt5, active compounds read low 1 | locus YBR009C, strain hhf1, active compounds read low 0.966 | locus YBR021W, strain FUR4, active compounds read low 1.03 | locus YBR023C, strain chs3, active compounds read low 1.01 | locus YBR171W, strain sec66, active compounds read low 1 | locus YBR229C, strain ROT2, active compounds read low 0.964 | locus YBR231C, strain swc5, active compounds read low 1.01 | locus YBR279W, strain paf1, active compounds read low 0.999 | locus YCL011C, strain gbp2, active compounds read low 1 | locus YCL016C, strain dcc1, active compounds read low 0.999 | locus YCL029C, strain bik1, active compounds read low 0.997 | locus YCL061C, strain MRC1, active compounds read low 1 | locus YCL069W, strain vba3, active compounds read low 0.989 | locus YCR088W, strain abp1, active compounds read low 0.997 | locus YDL005C, strain med2, active compounds read low 1 | locus YDL035C, strain GPR1, active compounds read low 0.992 | locus YDL040C, strain nat1, active compounds read low 0.988 | locus YDL074C, strain BRE1, active compounds read low 0.949 | locus YDL101C, strain DUN1, active compounds read low 0.981 | locus YDL134C, strain PPH21, active compounds read low 1.01 | locus YDL185W, strain tfp1, active compounds read low 0.983 | locus YDL192W, strain arf1, active compounds read low 0.994 | locus YDR001C, strain nth1, active compounds read low 0.992 | locus YDR069C, strain doa4, active compounds read low 1.01 | locus YDR101C, strain arx1, active compounds read low 0.988 | locus YDR137W, strain rgp1, active compounds read low 0.992 | locus YDR159W, strain sac3, active compounds read low 1 | locus YDR162C, strain NBP2, active compounds read low 1 | locus YDR195W, strain ref2 0.998 | locus YDR297W, strain sur2, active compounds read low 0.999 | locus YDR318W, strain mcm21, active compounds read low 1 | locus YDR334W, strain swr1, active compounds read low 0.999 | locus YDR335W, strain msn5, active compounds read low 0.997 | locus YDR388W, active compounds read low 1 | locus YDR392W, strain spt3, active compounds read low 0.934 | locus YDR502C, strain sam2, active compounds read low 0.994 | locus YEL003W, strain gim4, active compounds read low 1 | locus YEL037C, strain rad23, active compounds read low 0.994 | locus YEL061C, strain CIN8 (second series), active compounds read low 1 | locus YEL061C, strain CIN8, active compounds read low 0.98 | locus YER015W, strain faa2, active compounds read low 1 | locus YER016W, strain bim1, active compounds read low 1 | locus YER110C, active compounds read low 0.997 | locus YER111C, strain swi4, active compounds read low 0.997 | locus YER155C, strain BEM2 (second series), active compounds read low 1.02 | locus YER155C, strain BEM2, active compounds read low 1 | locus YER167W, strain BCK2, active compounds read low 1 | locus YFR010W, strain ubp6, active compounds read low 0.997 | locus YGL078C, strain dbp3, active compounds read low 0.988 | locus YGL086W, strain mad1, active compounds read low 0.985 | locus YGL167C, strain pmr1, active compounds read low 1 | locus YGL173C, strain kem1, active compounds read low 1.01 | locus YGL227W, strain vid30, active compounds read low 0.998 | locus YGL240W, strain doc1, active compounds read low 1.01 | locus YGL248W, strain PDE1, active compounds read low 0.974 | locus YGL253W, strain hxk2, active compounds read low 1 | locus YGR078C, strain PAC10, active compounds read low 0.97 | locus YGR135W, strain pre9, active compounds read low 1.07 | locus YGR252W, strain gcn5, active compounds read low 1.02 | locus YHR013C, strain ard1, active compounds read low 0.96 | locus YHR027C, strain rpn1, active compounds read low 1.01 | locus YHR030C, strain SLT2, active compounds read low 1 and 1.04 | locus YHR079C, strain IRE1 (second series), active compounds read low 0.992 | locus YHR079C, strain IRE1, active compounds read low 1.02 | locus YHR094C, strain hxt1, active compounds read low 0.998 | locus YHR129C, strain ARP1, active compounds read low 1 | locus YHR142W, strain chs7, active compounds read low 1 | locus YHR200W, strain rpn10, active compounds read low 0.992 | locus YIL066C, strain RNR3, active compounds read low 0.974 | locus YIL073C, strain SPO22, active compounds read low 1.04 | locus YIL125W, strain kgd1, active compounds read low 0.987 | locus YIR030C, strain dcg1, active compounds read low 0.999 | locus YJL092W, strain hpr5, active compounds read low 1 | locus YJL095W, strain BCK1 (second series), active compounds read low 1 | locus YJL095W, strain BCK1, active compounds read low 0.964 and 1.04 | locus YJL115W, strain asf1, active compounds read low 1 | locus YJL129C, strain trk1, active compounds read low 1.01 | locus YJL134W, strain LCB3, active compounds read low 0.995 | locus YJL154C, strain vps35, active compounds read low 0.989 | locus YJL164C, strain tpk1, active compounds read low 1.01 | locus YJL166W, strain qcr8, active compounds read low 1.01 | locus YJL168C, strain set2, active compounds read low 0.987 | locus YJL187C, strain SWE1 (second series), active compounds read low 0.95 | locus YJL187C, strain SWE1, active compounds read low 0.999 | locus YJR043C, strain POL32, active compounds read low 0.924

Reference: PubChem BioAssay AID1159580 (chemical genetic matrix, 2015)
